PubChem BioAssay (NCATS)
Inconclusive results are not listed. Entries that show only a call come without a potency. Calls of active or inactive are those of the source. Calls come from the whole dose curve; as a rule, active = well fitted inhibition curve with a large enough effect; inconclusive = small, poorly fitted or top-dose-only effect; inactive = no such curve, though single readings can be large or run the other way.
Potency is the fitted concentration of half-maximal effect.

What follows are compounds tested on Zika virus NS2B-NS3 protease (unlinked) (assay: Optimization of GU AMC qHTS for Zika virus inhibitors: Unlinked NS2B-NS3 protease assay (AID 1347151; note: nearly all actives have a fitted effect of over 80% in size)). Conditions: recombinant ZIKV NS2B-NS3 protease, fluorogenic AMC substrate; series mostly up to 52.5 µM.
Summary of the method: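 Fluorescence gain (340/450 nm) over 15 min at room temperature, ~20% conversion, gave percent inhibition fitted to a 4-parameter Hill equation; enzyme was unlinked NS2B-NS3 (25 nM final), pH 8.0 Tris buffer.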
For CCCn1c(=O)c2[nH]c(C3CCCC3)nc2n(CCCOC(=O)c2ccc(S(=O)(=O)F)cc2)c1=O, the Potency was “inactive”.
CCCN(CCC)C1CCc2cccc(O)c2C1 (stereo not drawn) was tested, and the Potency was “inactive”.
With c1ccc2c(c1)[I+]c1ccccc1-2 the Potency was “inactive”.
With Cc1sc2ccccc2c1CC1=NCCN1 the Potency was 26.7 µM (active).
With c1ccc2cc(CC3=NCCN3)ccc2c1 the Potency was “inactive”.
For CCCN1CCc2cccc3c2[C@H]1Cc1ccc(O)c(O)c1-3, the Potency was 29.9 µM (active).
C[C@H](Cc1ccc2c(c1)OC(C(=O)O)(C(=O)O)O2)NC[C@H](O)c1cccc(Cl)c1 was tested, and the Potency was “inactive”.
For C[C@@H]1O[C@@H](O[C@H]2C[C@@H](O)[C@]3(CO)[C@@H]4C(CC[C@]3(O)C2)[C@@]2(O)CC[C@H]([C@@H]3COC(=O)C3)[C@@]2(C)C[C@H]4O)[C@H](O)[C@H](O)[C@H]1O (stereo partly drawn), the Potency was “inactive”.
With C[C@H](N)Cc1cccc(C(F)(F)F)c1 the Potency was “inactive”.
With CCCN(CCC)C1Cc2cc(OC)c(OC)cc2C1 the Potency was “inactive”.
CC(Cc1ccc(OCC(=O)O)cc1)NCC(O)c1cccc(Cl)c1 (stereo not drawn) was tested, and the Potency was “inactive”.
For CCCN1CC[C@@H]2c3cc(O)ccc3CC[C@@H]21, the Potency was “inactive”.
With CCCN1CCC[C@@H](c2cccc(O)c2)C1 the Potency was “inactive”.
O=S1(=O)N(CCN2CC=C(c3c[nH]c4cc(F)ccc34)CC2)c2cccc3c2N1CCC3 was tested, and the Potency was “inactive”.
With Nc1cc2c(ncn2CCOCP(=O)(O)O)c(=O)[nH]1 the Potency was “inactive”.
For NNC(N)=O, the Potency was “inactive”.
COc1ccc2c(c1O)-c1cccc3c1[C@@H](C2)N(C)CC3 was tested, and the Potency was 29.9 µM (active).
c1ccc2c(N3CCNCC3)cccc2c1 was tested, and the Potency was 26.7 µM (active).
With C=CCN1C[C@@H](C)N([C@H](c2ccc(C(=O)N(CC)CC)cc2)c2cccc(OC)c2)C[C@@H]1C the Potency was “inactive”.
With NCC(CP(=O)(O)O)c1ccc(Cl)cc1 (stereo not drawn) the Potency was “inactive”.
With NCC(O)c1cc(O)c(O)cc1F (stereo not drawn) the Potency was “inactive”.
With C[N+](C)(C)CC#CCOC(=O)Nc1cccc(Cl)c1 the Potency was “inactive”.
With CC(C)NP(=O)(NC(C)C)OP(=O)(NC(C)C)NC(C)C the Potency was “inactive”.
For C[C@H]1C2Cc3ccc(O)cc3[C@@]1(C)CCN2CC1CC1, the Potency was “inactive”.
For NC(=O)c1cc(N2CC2)c([N+](=O)[O-])cc1[N+](=O)[O-], the Potency was “inactive”.
In the case of C[N+]1(C)C2CCC1CC(OC(=O)c1c[nH]c3ccccc13)C2 (stereo not drawn), the Potency is reported as “inactive”.
COc1ccc(OC)c(C(O)C(C)N)c1 (stereo not drawn) was tested, and the Potency was “inactive”.
With Cc1cc([C@@H]2CCCN2C)on1 the Potency was “inactive”.
In the case of CN(C(=O)Cc1ccc(Cl)c(Cl)c1)C(CN1CCCC1)c1cccc(OCC(=O)O)c1 (stereo not drawn), the Potency is reported as “inactive”.
In the case of NC(N)=Nc1ccc2[nH]c3c(c2c1)C[C@@]1(O)[C@H]2Cc4ccc(O)c5c4[C@@]1(CCN2CC1CC1)[C@H]3O5, the Potency is reported as “inactive”.
OCc1cnc[nH]1 was tested, and the Potency was “inactive”.
OC1CCCCC1N1CCC(c2ccccc2)CC1 (stereo not drawn) was tested, and the Potency was “inactive”.
With O=[N+]([O-])/C=C/c1ccc2c(c1)OCO2 the Potency was “inactive”.
